# HEK cytotox = cytotoxic compounds in HEK 293 cells. HEK 293 viability, ATP luminescence (CellTiter-Glo), 48-72 h. Potency, µM (highest dose often 115 µM), for inactives: at the highest dose activity change, negative = cytotoxicity, actives largely listed as inhibitors. actives 6.6% (n = 94,000). AID 1345083; further: nearly all actives have a fitted effect of over 60% in size
#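 HEK 293 cells seeded at 250 cells/well were exposed to compound for 48 or 72 hr at 37 degree Celsius. Viability taken as ATP content by CellTiter-Glo luminescence.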
# 3T3 cytotox = cytotoxic compounds in NIH 3T3 cells; AID 1345082; Potency, µM (doses to about 96.7 µM), for inactives: top-dose activity change, negative = cytotoxicity, most hits filed as inhibitors; NIH 3T3 viability, CellTiter-Glo ATP luminescence, 48-72 h; actives 4.3% (n = 94,000); further: nearly all actives have a fitted effect of over 55% in size
#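 First NIH 3T3 cells are plated at 400 cells/well; next compound is pinned in; then plates incubate 48 or 72 hr at 37 °C; finally CellTiter-Glo is added and luminescence read after 10 min.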
# NPR1 antag = antagonists of human natriuretic peptide receptor Npr1; HEK293 hNpr1 GloSensor cGMP, ANP-stimulated luminescence; Potency, µM (doses to about 46.3 µM), for inactives: top-dose activity change, negative = inhibition, hits mostly inhibitors; actives 1.6% (n = 76,000); AID 1347048; calls by dose curve; further: nearly all actives have a fitted effect of over 60% in size
#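 Compound pre-incubated 30 min at room temperature on GloSensor-loaded HEK293 cells stably carrying hNpr1 and the pGS-40F cGMP biosensor. Stimulation uses hNppA at 0.1 nM final; luminescence is taken at baseline and 20 min post-agonist.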
# FLuc inh = inhibitors of firefly (Photinus pyralis) luciferase; purified P. pyralis luciferase, luminescence, biochemical; Potency, µM (doses to about 115 µM), usual class: inhibitors; P08659; actives 2.5% (n = 76,000); further: nearly all actives have a fitted effect of over 65% in size
# Target sequence (P08659 whole entry, looked up): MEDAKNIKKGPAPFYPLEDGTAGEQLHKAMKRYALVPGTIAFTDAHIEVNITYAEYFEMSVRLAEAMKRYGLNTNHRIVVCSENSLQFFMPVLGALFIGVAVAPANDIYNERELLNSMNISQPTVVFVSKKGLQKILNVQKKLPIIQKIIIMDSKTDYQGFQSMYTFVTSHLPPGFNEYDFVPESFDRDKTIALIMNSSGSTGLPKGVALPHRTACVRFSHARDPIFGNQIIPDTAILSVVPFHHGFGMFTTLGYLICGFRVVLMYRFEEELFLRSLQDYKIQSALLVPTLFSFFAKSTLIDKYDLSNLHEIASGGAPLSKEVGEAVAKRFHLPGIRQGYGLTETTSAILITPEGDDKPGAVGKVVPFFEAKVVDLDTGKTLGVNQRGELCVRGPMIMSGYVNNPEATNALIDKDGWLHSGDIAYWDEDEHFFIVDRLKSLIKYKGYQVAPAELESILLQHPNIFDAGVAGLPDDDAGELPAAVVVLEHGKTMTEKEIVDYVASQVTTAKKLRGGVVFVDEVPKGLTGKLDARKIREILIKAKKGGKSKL
#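 Cell-free enzyme assay, 10nM P. pyralis luciferase, luciferin and ATP each at 10uM. Inhibition profiled over a 6-point titration, read as luminescence.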
# * marks the source's active call; other numbers are inactive results; i = inactive; ? = inconclusive; · = no result given; ! = not confirmed by another sample; [ ] = remark or other dose. The list is not random: actives were taken first. Their share in the collection is about 11%. Unless noted, the call rests on the fitted dose curve; in most records, active means well fitted curve in the direction sought with a large enough effect; inconclusive means small, poorly fitted or top-dose-only effect, or another doubt; inactive means no such curve, though single readings can be large; an effect the other way counts as inactive or inconclusive. On the % scale 0 is the no-effect control and ±100 the full control effect; potency means the concentration at half of the fitted maximal effect.
SMILES,HEK cytotox,3T3 cytotox,NPR1 antag,FLuc inh
CC(C)(C)c1cc(C[C@@H]2C[C@H](NCc3ccccn3)C2(C)C)no1,50µM*,50µM*,?,i
CC1Oc2ccc(NC(=O)c3cccc(F)c3)cc2CN(Cc2ccc3c(c2)OCO3)C1=O (configuration not stated),40µM*,?,-25%,i
O=c1c(NS(=O)(=O)c2cccc(F)c2)ccc2n1C[C@H]1C[C@@H]2CN(S(=O)(=O)c2ccccc2)C1,-17%,?,1%,i
Cc1nc(-c2ccc(F)cc2)n(CC(=O)Nc2ccc(F)c(Cl)c2)c(=O)c1CCO,35µM*,?,-24%,i
CN1CCC(Cn2ccc3c(N4CCOCC4)nc(-c4cccc5[nH]ccc45)cc32)CC1,63µM*,35µM*,0%[70.6 µM],i
COc1ccc(-c2cc(N3CCCN(C(=O)Cc4cccc(F)c4)CC3)n[nH]2)cc1,40µM*,?,0%,i
C#CCNC(=O)C[C@@H]1c2nc(NC(=O)c3ccc(C(C)(C)C)cc3)sc2C[C@@H]2[C@](C)(CO)[C@H](O)CC[C@]21C,?,32µM*,-9%,35µM*
Cc1csc(Nc2ccc3c(n2)CN(Cc2ccccc2C)C(=O)CO3)n1,25µM*,25µM*,?,i
CCN1c2cc(C(=O)Nc3cccc(C(C)C)c3)ccc2C(=O)N2CCCCCC21 (configuration not stated),28µM*,32µM*,-6%,i
COc1cccc(NC(=O)N2CCC(c3cc(-c4cccc(C)c4)n[nH]3)CC2)c1,?,40µM*,-24%,i
O=C(NCCNC(=O)c1cccc(-c2ccsc2)c1)c1ccc(Cl)cc1,-25%,3%,·,·
Fc1ccc2c(c1)nc1n2[C@@H](CNC2CCC2)COC1,?,71µM*,2%[70.6 µM],i
FC(F)Oc1cccc(CNC2CCC3(CCNCC3)CC2)c1,50µM*,?,-5%,i
O=C(c1cccnc1)N1CCC2(CC1)NCCc1c2[nH]c2ccccc12,-5%,-15%,17%,i
O=C(C1CCCN1C(=O)NC1CCCC1)N1CCCC(c2nc3ncccc3[nH]2)C1 (configuration not stated),i,-11%,·,·
COc1cccc(OCC(=O)c2ccc3c(c2)N(CCCC(=O)NCc2ccccc2)C(=O)CO3)c1,?,40µM*,-2%,i
C#CCNC(=O)C1CCN(C(=O)c2ccc(-c3ccccc3OC)cc2)CC1,?,-32%,·,·
O=C(Nc1ccccc1)N1CCC(c2nn(-c3ccccn3)c(=O)[nH]2)CC1,i,-15%,·,·
COc1ccc(C(=O)N2CCC(N3C(=O)c4c(c(C)nn4-c4ccccc4)C3C3CC3)C2)cc1 (configuration not stated),45µM*,?,·,·
COC(=O)c1ccc(CN2C(=O)[C@@H]3C[C@@H](O)CN3C3(CN(Cc4ccccc4F)C3)C2=O)cc1,-1%,1%,-20%,i
O=C(NCc1cccc(Br)c1)c1noc(-c2ccc(F)cc2)n1,25µM*,32µM*,-1%,?
Cc1cc(NC(=O)c2ccc3c(c2)N(C)C2CCCCN2C3=O)ccc1Cl (configuration not stated),?,-24%,-1%,25µM*
COCCN1CCNc2cc(Nc3cccc(N(C)C)c3)ncc2C1,?,?,-2%[70.6 µM],?
Cn1c(=O)n([C@H]2CCN(C(=O)Cc3cccnc3)C2)c2ncccc21,-4%,3%,·,·
CC(C)C[C@@H]1N[C@H](C(=O)NCc2cccs2)Cc2c[nH]c3cccc1c23,40µM*,40µM*,1%[70.6 µM],i
SMILES,HEK cytotox,3T3 cytotox,NPR1 antag,FLuc inh
C=CCc1ccccc1OCCN(C)Cc1ccc(S(C)(=O)=O)cc1,40µM*,?,-13%,i
CC1(c2ccccc2)N(Cc2ccccc2C#N)C(=O)OC12CCN(CCc1ccccc1)CC2 (configuration not stated),?,?,-5%,i
O=C(c1nc2cccnc2n(Cc2ccccc2)c1=O)N1CCN(c2ncccn2)CC1,i,-18%,·,·
CCc1ccc(C(=O)N2CCN(C3CCN(CCc4ccccc4)C3=O)CC2)cc1 (configuration not stated),2%,-10%,1%,?
CN(Cc1ccc(F)cc1)c1ccc2ncc(Nc3ccncc3)n2n1,?,?,?,i
c1cc(-c2noc([C@@H]3Cc4nc[nH]c4CN3CC3CCCCC3)n2)ccn1,?,79µM*,-6%[70.6 µM],i
COc1ccccc1-c1ccc(C(=O)N2CCC(NC(=O)Cc3cccc(Cl)c3)CC2)cc1,16µM*!,16µM*,·,·
CC1=NS(=O)(=O)N(C)C=C1C(=O)OCc1nc(-c2ccccc2Cl)no1,?,-22%,-8%,i
COc1cccc(-c2cc(C3CCN(C(=O)NC4CCCC4)CC3)[nH]n2)c1,?,-16%,-22%,i
O=C(c1cccs1)N1Cc2[nH]cnc2C[C@H]1c1nc(-c2ccc3ccccc3c2)no1,-23%[172 µM],?,-1%[70.6 µM],28µM*
O=C1NC(=NC2CCCCC2)C2(CCN(Cc3ccc(F)cc3)C2)N1c1cc(F)cc(F)c1 (configuration not stated),?,32µM*,·,·
COc1ccccc1CN1CCCC12Cc1ccccc1CNC2=O (configuration not stated),-11%,-12%,·,·
N[C@H]1CCN2C(=O)c3cc(-c4ccc(Cl)cc4)ccc3NC(=O)[C@@H]2C1,40µM*,32µM*,0%[70.6 µM],i
COc1ccc(/C=C/c2ccc3c(c2)C(=O)N2CC[C@H](N)[C@H]2C(=O)N3)cc1,100µM*,?,1%[70.6 µM],20µM*
Cc1cc(-c2nccc3c(=O)cc(N(C)C)oc23)ccn1,-6%[230 µM],?,1%[70.6 µM],i
COc1ccc(CCNC(=O)C2CCCN(Cc3cccc(-c4cccc(C)c4)c3)C2)cc1 (configuration not stated),22µM*,?,·,·
O=C(NC1CCCCC1)c1cc(-c2cc(Cl)cc(Cl)c2)c2nncn2n1,-18%,?,·,·
CC(=O)Nc1cccc(-c2cn(C)c(=O)n3cc(COc4ccc(Cl)cc4)nc23)c1,?,?,-10%[70.6 µM],?
CC(C)N[C@H]1C[C@@H](Cc2cc(COc3ccccc3)on2)C1(C)C,63µM*,50µM*,-1%[70.6 µM],i
COCCCNC(=O)c1ccc2nnc(-c3cc[nH]c3)n2c1,-10%[172 µM],-4%[138 µM],·,·
